Compounds with a hit are over-represented: about 8.9% of the library has one in this group of screens.
SW480 rereplic – inducers of DNA re-replication in SW480 colon cancer cells; Potency, µM (top dose mostly 46.1 µM), inactives show at the highest dose re-replication activation, most hits filed as activators; AID 624297; 340,000 tested, 1.8% active; SW480 DNA re-replication, Hoechst DNA content imaging, 48 h; note: potency is the fitted concentration of half-maximal effect; % of control where 0% means no effect; nearly all actives have a fitted effect of over 55% in size
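DNA re-replication was detected as more nuclei of elevated Hoechst intensity after 48 hr exposure to compound (23 nL pinned per well of 250 cells).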
D3 antag – D3 dopamine receptor (human) antagonism | P35462 | D3R cells, DiscoveRx beta-arrestin luminescence, antagonist mode; hits give low values | max response, negative = inhibition, % | 360,000 tested, 2.5% active; in the data active = max response below about -50%; inconclusive = no clear call, values can overlap the other calls; note: % is set by controls: 0 for no effect and ±100 for the full control effect
Target sequence (P35462 whole entry, looked up): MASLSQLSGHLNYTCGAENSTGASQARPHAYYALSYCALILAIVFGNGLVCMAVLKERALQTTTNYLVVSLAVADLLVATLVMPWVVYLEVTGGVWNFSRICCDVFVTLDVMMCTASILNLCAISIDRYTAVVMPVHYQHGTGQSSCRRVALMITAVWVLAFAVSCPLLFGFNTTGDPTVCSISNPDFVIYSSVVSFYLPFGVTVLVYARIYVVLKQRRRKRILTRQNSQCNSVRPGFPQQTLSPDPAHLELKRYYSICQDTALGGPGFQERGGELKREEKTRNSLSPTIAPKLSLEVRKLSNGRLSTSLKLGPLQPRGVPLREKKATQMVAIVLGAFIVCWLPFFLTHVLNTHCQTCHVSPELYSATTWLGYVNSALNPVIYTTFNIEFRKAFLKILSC
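Cells expressing the human receptor were seeded at 1500 cells/well, incubated overnight at 37 degrees C in 5% CO2, then exposed to library compounds with dopamine controls for 90 minutes at 37 degrees C before luminescent detection.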
MCF10A rerep – induces DNA re-replication in MCF 10a normal breast cells | AID 624296 | MCF 10A DNA re-replication, Hoechst nuclear intensity, 48 h | Potency, µM (top dose mostly 46.1 µM), without a hit: at the top dose activity, positive = re-replication, hits mostly activators | 350,000 tested, 2.9% active; note: potency is the fitted concentration of half-maximal effect; % of control where 0% means no effect; nearly all actives have a fitted effect of over 50% in size
KB-3-1 cytotox – kills parental KB-3-1 adenocarcinoma cells. Potency, µM (doses to about 46.1 µM), hits mostly cytotoxic. KB-3-1 viability, CellTiter-Glo ATP luminescence, 72 h. 400,000 tested, 1.4% active; note: potency is the fitted concentration of half-maximal effect; % is set by controls: 0 for no effect and ±100 for the full control effect; nearly all actives have a fitted effect of over 60% in size
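Cytotoxicity in the drug-sensitive parental line KB-3-1 was scored as loss of CellTiter-Glo luminescence following 72 h incubation with compound. Values come from curve fitting of normalized concentration-response data.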
DRD3 agonist – D3 dopamine receptor (human) agonism. P35462. D3R DiscoveRx beta-arrestin cells, luminescence, 90 min. max activation, %. 410,000 tested, 0.58% active; in the data active = max activation above about 30%; note: 0% is about no effect
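Cells at 1500/well, incubated overnight, then treated with pinned compounds (dopamine as control) for 90 min at 37 degrees C. DiscoveRx reagent added for 30 - 60 minutes at room temperature; luminescence read.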
KB-V1 cytotox – KB-V1 MDR subline cytotoxicity; KB-V1 MDR cells viability, CellTiter-Glo, 72 h; 400,000 tested, 3.4% active; Potency, µM (doses to about 46.1 µM), usual class: cytotoxic; note: potency is the fitted concentration of half-maximal effect; % is set by controls: 0 for no effect and ±100 for the full control effect; nearly all actives have a fitted effect of over 60% in size
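qHTS viability screen in drug-selected KB-V1 MDR cells: 72 h compound treatment at 37 degrees C, ATP luminescence end point.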
The depositor's hits bear a star; i = inactive; ? = inconclusive; . = not tested or not shown; [ ] = dose if it differs, or a comment. Unless noted, calls come from the whole dose curve; as a rule, active = well fitted curve in the direction sought with a large enough effect; inconclusive = small, poorly fitted or top-dose-only effect, or another doubt; inactive = no such curve, though single readings can be large; an effect the other way counts as inactive or inconclusive.

SMILES	SW480 rereplic	D3 antag	MCF10A rerep	KB-3-1 cytotox	DRD3 agonist	KB-V1 cytotox
Cc1oc(-c2cccs2)nc1CN1CCN(C2CCCC2)C(CCO)C1 (configuration not stated)	-2%	2	21%	i	-14	i
Cc1ccc2c(c1)N(C(=O)NC1CCCCC1)C(C)(C)CC2C (configuration not stated)	?	3	9.2µM*	i	-4	i
O=S(=O)(Nc1cccc2cccnc12)c1ccccc1	23µM*	-71*	21µM*	?	-23	?
COc1cc(/C=N/Nc2nc3ccccc3[nH]2)ccc1O	1%	-8	10%	i	-6	18µM*
COC(=O)[C@]12CCCCC=C1N(Cc1ccccc1)C(=O)[C@H](CC(=O)NCc1cccc3ccccc13)C2	.	-14	.	i	-2	i
CCOc1ccc(/C=C/c2nc(C#N)c(N3CCN(c4ccccc4)CC3)o2)cc1	.	.	.	.	16	.
CCc1ccc(Nc2n[n+](-c3ccccc3)c(-c3cc(OC)c(OC)cc3Br)s2)cc1	-10%	-51*	-2%	i	-9	i
CCOC(=O)Cc1nnc(NC(=O)CSc2ccc(Cl)cc2)s1	-17%	-53*	16%	i	-1	i
COc1cc2cc(-c3ccc(OC)c(OC)c3C)nc(N)c2cc1OC	1.6µM*	?	1.6µM*	?	-8	6.5µM*
COc1cccc(/C=N/Nc2nc3ccccc3[nH]2)c1O	?	0	?	5.8µM*	-13	?
CC(C)C[C@H](NC(=O)[C@@H](Cc1c[nH]c2ccccc12)NC(=O)[C@H](Cc1ccc(O)cc1)NC(=O)[C@H](CO)NC(=O)[C@H](Cc1c[nH]c2ccccc12)NC(=O)[C@H](Cc1cnc[nH]1)NC(=O)[C@@H]1CCC(=O)N1)C(=O)N[C@@H](CCCN=C(N)N)C(=O)N1CCC[C@@H]1C(=O)NCC(N)=O	.	.	.	.	5	.
CN1CC=C2C(C#N)=C(N)C(C#N)(C#N)C(CCc3ccccc3)C2C1 (configuration not stated)	5%	-22	17%	i	-3	18µM*
C=CCN(C)CC/C=C1\c2ccccc2CSc2ccccc21	0%[9.22 µM]	-73*	8%	i	-6	i
Cc1cc(C)cc(C(=O)C[n+]2cccc(Br)c2)c1	.	.	.	i	.	i
CC(Oc1ccccc1)C(=O)Nc1nc(-c2ccccn2)cs1 (configuration not stated)	-437%	-1	?	?	9	i
C1=C(c2ccccc2)CCN(c2nc3ccccc3n3cnnc23)C1	-5%	-70*	1%	i	-6	i
CCOC(=S)SCC(=O)Nc1nc(-c2ccccc2)cs1	?	-11	21µM*	6.5µM*	-9	?
O=C(COC(=O)c1cccc(-n2cnnn2)c1)c1ccc(F)cc1	1%	8	-1%	i	-7	i
c1ccc(COc2cccc(-c3cc4nc(NCCOc5ccccc5)ccn4n3)c2)cc1	.	-21	.	i	-4	i
Cc1ccc2ccc3ccc(C)nc3c2n1	?	26	?	i	-29	i
CCCCNC(=O)c1cccc2c(=O)c(C)c(-c3ccccc3)oc12	-3%	2	11%	i	-4	?
CCOC(=O)C1=C(C)N(Cc2ccccc2)C(=O)NC1c1ccccc1OS(=O)(=O)c1ccccc1[N+](=O)[O-] (configuration not stated)	?	0	13%	?	46*	7.3µM*
NS(=O)(=O)c1ccc(N2N=C(c3ccccc3)CC2c2ccccc2Cl)cc1 (configuration not stated)	4.6µM*	28	3.3µM*	i	1	i
Cc1ccc(C(=O)C2CCN(CC(=O)NC3CCCCC3)CC2)cc1	6%	0	3%	i	0	13µM*
O=C(NCCOCCn1c(=O)oc2ccccc21)Nc1cccc(Cl)c1	.	.	.	i	-8	i
SMILES	SW480 rereplic	D3 antag	MCF10A rerep	KB-3-1 cytotox	DRD3 agonist	KB-V1 cytotox
Cc1cc(/C=C2\SC(=Nc3ccccc3)NC2=O)c(C)n1-c1ccc(S(N)(=O)=O)cc1	7.3µM*	-2	17%	4.1µM*	-1	?
O=c1c(S(=O)(=O)c2cccc(Cl)c2)cn(Cc2ccccc2)c2cc(N3CCCCC3)c(F)cc12	.	.	.	.	1	.
Cc1ccc(-c2nc(C#N)c(NCc3cccc4c3OCO4)o2)cc1	?	9	16µM*	i	11	i
Cc1noc(/C=C/c2cccnc2)c1[N+](=O)[O-]	?	-4	?	21µM*	-4	i
Cc1cc(S(=O)(=O)c2ccc([N+](=O)[O-])cn2)ccc1Br	2%	-73*	?	?	-47	?
COc1cccc(C2=NCCc3cc4c(cc32)OCO4)c1OC	-693%	-15	1%	i	-11	i
COc1ccc(NC(=O)Cn2c(=O)n(CCCC(=O)NCCc3ccc(C)cc3)c(=O)c3ccccc32)cc1Cl	.	.	.	i	6	i
CCNc1c(NC(=O)c2ccccc2OCC)c(=O)oc2ccccc12	.	.	.	i	1	i
CCOCCCN1C(=O)CN(C2CCCCCC2)C(=O)C1c1ccc(OC(C)C)c(OC)c1 (configuration not stated)	.	.	.	.	2	.
O=C(NCCCN1CCOCC1)C(=O)N/N=C/c1c2ccccc2cc2ccccc12	23µM*	-17	?	5.8µM*	-14	10µM*
COc1ccc(-n2nc(C(=O)NCC(=O)NCc3ccco3)c3ccccc3c2=O)cc1Cl	0%	24	?	i	-4	5.8µM*
COc1cc(/C=C2/SC(=Nc3ccc(O)cc3)NC2=O)ccc1O	4.6µM*	-9	5.2µM*	9.2µM*	-10	?

Source: PubChem
